# Bioassay records from PubChem BioAssay.
# Most compounds without a hit are left out; they make up all but 3.8% or so of the library.
# Nrf2 inh – inhibitors of Nrf2 signaling. A549 ARE-Fluc reporter, luciferase luminescence, 18-24 h. Potency, µM (top dose mostly 46 µM), inactives show top-dose activity change, negative = inhibition, hits mostly inhibitors. hit rate 2.1% among 360,000; further: on the % scale 0 is the no-effect control and ±100 the full control effect; nearly all actives have a fitted effect of over 60% in size
#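 Nrf2 function is reported as luminescence of an ARE-controlled luciferase in A549 cells. Compounds were tested at several concentrations, and a CellTiter-Fluor read on the same wells flagged cytotoxicity.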
# ELG1 repair inh – inhibitors of ELG1-dependent DNA repair in HEK293T cells. HEK293T ELG1-luciferase reporter, luminescence, 16 h; DNA damage induced by 5-fluorouridine. Potency, µM (series often up to 46.1 µM), inactives show top-dose activity change, negative = inhibition, usual class: inhibitors. hit rate 2.3% among 330,000; further: on the % scale 0 is the no-effect control and ±100 the full control effect; nearly all actives have a fitted effect of over 55% in size
#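 Reporter activity after DNA damage by 5-fluorouridine is monitored. Compound-treated cells incubate 16 hr at 37 °C, then ONE-Glo is added for 30 min before luminescence reading.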
# A549 tox – kills or reduces viability of A549 cells in Nrf2 counter-screen. hit rate 0.16% among 390,000. Potency, µM (top dose mostly 46 µM), for inactives: at the top dose activity change, negative = cytotoxicity, hits mostly inhibitors. A549 ARE-Fluc cells, CellTiter-Fluor viability, 18-24 h; further: on the % scale 0 is the no-effect control and ±100 the full control effect
#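 A549 ARE-Fluc cells in 5% FBS OPTI-MEM, 5000 cells/well, rested 2 h then exposed to compounds in concentration-response for 18-24 h at 37 °C. Viability by CellTiter-Fluor fluorescence (Ex 405/Em 525) after 30 min; luciferase luminescence (BugLite, 15 min, RT) read afterwards.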
# Nrf2 ARE act – activators of Nrf2 (ARE) signaling; Potency, µM (highest dose often 46.1 µM), without a hit: top-dose activation, actives largely listed as activators; AREc32 ARE-luciferase reporter (MCF7-derived line), luminescence, 24 h; AID 624171; hit rate 0.31% among 410,000; further: % of control where 0% means no effect; nearly all actives have a fitted effect of over 65% in size
#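 ARE activation measured as luciferase luminescence (Steady-Glo, 30 min RT) in AREc32_Fluc cells after 24 hr compound exposure at 37 deg C, 5% CO2; cells seeded overnight at 1000/well in OPTI-MEM, 5% FBS.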
# mIDH1 inhibitor – inhibitors of human mutant IDH1 R132H; O75874; IDH1-R132H enzyme, NADPH consumption, diaphorase/resazurin fluorescence; hit rate 0.093% among 390,000; Potency, µM (doses to about 76.6 µM), for inactives: at the top dose activity change, negative = inhibition, most hits filed as inhibitors; further: on the % scale 0 is the no-effect control and ±100 the full control effect; nearly all actives have a fitted effect of over 65% in size
#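 IDH1-R132H (0.5 ug/mL) preincubated 30 min with compound, then NADPH (0.016 mM) and alpha-KG (2 mM) added; 80 min at RT, pH 7.5. Remaining NADPH coupled via diaphorase/resazurin to fluorescence (540/590 nm); concentration-response curves normalized to no-enzyme control.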
# ELG1 FLuc counter – luciferase inhibition in cell-free luciferin readout for ELG1 hits. shares compounds with ELG1 repair inh. cell-free firefly luciferase luminescence counter-screen, ViewLux. Potency, µM (doses to about 46.1 µM), for inactives: at the top dose activity change, negative = inhibition, usual class: inhibitors. hit rate 3% among 350. AID 624247; further: on the % scale 0 is the no-effect control and ±100 the full control effect
# ELG1 Luc conf – inhibits ELG1-dependent DNA repair in HEK293T cells, confirmed; hit rate 68% among 670; AID 624248; Potency, µM (doses to about 46.1 µM), for the others: top-dose activity change, negative = inhibition, hits mostly inhibitors; HEK293T ELG1-luciferase levels, luminescence; cells co-treated with 5-fluorouridine; shares compounds with ELG1 repair inh; further: on the % scale 0 is the no-effect control and ±100 the full control effect; nearly all actives have a fitted effect of over 55% in size
# Target sequence (Q96QE3 whole entry, looked up): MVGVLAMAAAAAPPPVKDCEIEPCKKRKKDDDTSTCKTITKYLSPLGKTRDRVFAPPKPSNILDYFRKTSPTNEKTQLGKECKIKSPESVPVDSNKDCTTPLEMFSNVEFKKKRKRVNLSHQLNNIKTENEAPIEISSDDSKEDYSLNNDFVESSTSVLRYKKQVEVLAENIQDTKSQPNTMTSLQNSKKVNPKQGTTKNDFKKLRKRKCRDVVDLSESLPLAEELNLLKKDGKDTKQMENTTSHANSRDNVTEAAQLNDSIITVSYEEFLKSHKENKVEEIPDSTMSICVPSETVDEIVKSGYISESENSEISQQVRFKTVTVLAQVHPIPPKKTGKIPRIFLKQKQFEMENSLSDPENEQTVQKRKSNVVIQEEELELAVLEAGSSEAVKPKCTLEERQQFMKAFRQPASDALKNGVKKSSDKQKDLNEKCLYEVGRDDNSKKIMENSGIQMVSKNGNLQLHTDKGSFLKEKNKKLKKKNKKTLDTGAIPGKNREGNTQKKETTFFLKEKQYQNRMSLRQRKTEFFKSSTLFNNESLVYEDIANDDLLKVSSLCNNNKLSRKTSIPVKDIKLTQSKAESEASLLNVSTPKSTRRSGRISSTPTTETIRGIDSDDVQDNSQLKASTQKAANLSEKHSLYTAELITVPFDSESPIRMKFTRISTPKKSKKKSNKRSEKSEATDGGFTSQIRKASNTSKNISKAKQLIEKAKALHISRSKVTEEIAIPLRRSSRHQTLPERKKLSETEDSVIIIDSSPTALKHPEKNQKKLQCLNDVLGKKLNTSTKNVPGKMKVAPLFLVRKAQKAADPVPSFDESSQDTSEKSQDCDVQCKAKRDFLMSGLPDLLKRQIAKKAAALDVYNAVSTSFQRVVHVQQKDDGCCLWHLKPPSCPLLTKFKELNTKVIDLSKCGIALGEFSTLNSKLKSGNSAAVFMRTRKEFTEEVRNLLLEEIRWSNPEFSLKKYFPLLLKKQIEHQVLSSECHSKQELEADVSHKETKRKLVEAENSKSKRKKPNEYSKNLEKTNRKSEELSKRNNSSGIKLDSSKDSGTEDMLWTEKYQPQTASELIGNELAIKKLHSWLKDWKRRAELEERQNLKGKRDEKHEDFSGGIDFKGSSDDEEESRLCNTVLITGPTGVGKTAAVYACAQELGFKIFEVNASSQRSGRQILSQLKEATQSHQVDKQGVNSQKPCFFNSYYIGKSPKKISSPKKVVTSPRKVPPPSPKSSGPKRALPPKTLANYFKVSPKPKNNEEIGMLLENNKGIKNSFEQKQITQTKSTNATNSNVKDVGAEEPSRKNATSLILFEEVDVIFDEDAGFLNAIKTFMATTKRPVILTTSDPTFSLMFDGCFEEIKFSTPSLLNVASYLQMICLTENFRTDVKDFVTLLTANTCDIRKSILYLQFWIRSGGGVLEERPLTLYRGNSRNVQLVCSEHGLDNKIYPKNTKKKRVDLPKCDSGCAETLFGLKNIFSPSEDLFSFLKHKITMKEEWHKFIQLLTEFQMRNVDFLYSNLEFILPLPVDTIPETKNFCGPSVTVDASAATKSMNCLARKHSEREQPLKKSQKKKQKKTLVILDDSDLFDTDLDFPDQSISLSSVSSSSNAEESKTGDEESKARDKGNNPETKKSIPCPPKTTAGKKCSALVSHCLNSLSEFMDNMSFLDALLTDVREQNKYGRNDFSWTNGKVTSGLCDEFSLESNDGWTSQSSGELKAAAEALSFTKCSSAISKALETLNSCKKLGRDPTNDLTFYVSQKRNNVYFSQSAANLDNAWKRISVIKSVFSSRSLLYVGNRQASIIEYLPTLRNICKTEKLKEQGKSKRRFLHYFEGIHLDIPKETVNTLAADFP
# ELG1-Luc MMS – inhibits ELG1-dependent repair under MMS stimulation in HEK293T cells | shares compounds with ELG1 repair inh | HEK293T luciferase-tagged ELG1 level, MMS stimulated | Potency, µM (doses to about 46.1 µM), for the others: top-dose activity change, negative = inhibition, hits mostly inhibitors | hit rate 53% among 670; further: on the % scale 0 is the no-effect control and ±100 the full control effect; nearly all actives have a fitted effect of over 60% in size
# ELG1 5-FU – confirmation of ELG1 repair inhibitors: viability with 5FU; shares compounds with ELG1 repair inh; cell viability with 5-FU, ELG1-dependent repair; Potency, µM (titrated, usually from 46.1 µM), for the others: at the highest dose activity change, negative = viability loss, usual class: cytotoxic; 670 tested, under 10 active; AID 624250;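 further: ELG1-luc HEK293T cells cotreated with 5-fluorouridine at 10 µM final; viability measured 16 h after compound addition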
# ELG1 MMS cell – confirmation of ELG1 repair inhibitors: viability with MMS. shares compounds with ELG1 repair inh. Cell viability with MMS, ELG1-dependent DNA repair. Potency, µM (top dose mostly 46.1 µM), for inactives: top-dose activity change, negative = viability loss, hits mostly cytotoxic. hit rate 33% among 670;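 further: ELG1-luc HEK293T cells co-treated with 10 µM MMS; viability read 16 h after compound addition; on the % scale 0 is the no-effect control and ±100 the full control effect; nearly all actives have a fitted effect of over 60% in size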
# Cell viab unstim – unstimulated viability counter-screen for ELG1 repair hits; Potency, µM (series often up to 45.9 µM), inactives show at the top dose activity change, negative = loss of viability, most hits filed as cytotoxic; cell viability counter-screen, unstimulated, luminescence; hit rate 8% among 900; shares compounds with ELG1 repair inh;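 further: compound exposure lasted 16 hours before reading; on the % scale 0 is the no-effect control and ±100 the full control effect; nearly all actives have a fitted effect of over 55% in size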
# FLuc biochem – inhibits purified firefly luciferase, counter-screen for ELG1 hits. shares compounds with ELG1 repair inh. purified firefly luciferase, luminescence counter-screen. Potency, µM (titrated, usually from 57.5 µM), for inactives: at the highest dose activity, negative = inhibition, most hits filed as inhibitors. AID 624253. hit rate 10% among 350; further: on the % scale 0 is the no-effect control and ±100 the full control effect
# Numbers without * were called inactive; ? = inconclusive; nt = no result shown; [ ] = another dose, or the depositor's remark. The call rests on the fitted dose curve; in most records, active means well fitted curve in the direction sought with a large enough effect; inconclusive means small, poorly fitted or top-dose-only effect, or another doubt; inactive means no such curve, though single readings can be large; an effect the other way counts as inactive or inconclusive. Potency means the concentration at half of the fitted maximal effect.
SMILES,Nrf2 inh,ELG1 repair inh,A549 tox,Nrf2 ARE act,mIDH1 inhibitor,ELG1 FLuc counter,ELG1 Luc conf,ELG1-Luc MMS,ELG1 5-FU,ELG1 MMS cell,Cell viab unstim,FLuc biochem
C/C(=C\[C@@H](NP(=O)(c1ccccc1)c1ccccc1)c1ccccc1)CO[Si](c1ccccc1)(c1ccccc1)C(C)(C)C,?,nt,?,2.4%,-5.0%,nt,nt,nt,nt,nt,nt,nt
COc1ccc(C(=O)NCc2cc3ccccc3n2C)cc1,?,?,-1.7%,3.9%,6.3%,nt,nt,nt,nt,nt,nt,nt
Cc1[nH]c2ccccc2c1P(=S)(c1ccccc1)c1ccccc1,-9.7%,nt,-0.5%,nt,nt,nt,nt,nt,nt,nt,nt,nt
COc1cc2c(cc1OC)C1C(=O)c3c(cc4c(c3O)C=CC(C)(C)O4)OC1CO2 (stereo unspecified),nt,nt,nt,nt,nt,-2.8%,?,0.706µM*,-3.5%,0.792µM*,?,?
CC(=O)OC1CC[C@]2(C)C(CCC3C2CC[C@]2(C)C(C4=CC(=O)OC4)C(OC(C)=O)CC32O)C1 (stereo partly specified),nt,nt,nt,nt,nt,nt,1.41µM*,0.888µM*,?,1.25µM*,0.628µM*,nt
CC1OC(=O)C(C(C)C)NC(=O)C(C(C)C)OC(=O)C(C(C)C)NC(=O)C(C)OC(=O)C(C(C)C)NC(=O)C(C(C)C)OC(=O)C(C(C)C)NC(=O)C(C)OC(=O)C(C(C)C)NC(=O)C(C(C)C)OC(=O)C(C(C)C)NC1=O (stereo unspecified),nt,nt,nt,nt,nt,?,12.4%,0.0354µM*,?,0.0792µM*,0.0354µM*,4.2%
COc1ccccc1CC(=O)Nc1ccc2c(c1)OC1(CCCC1)O2,1.3%,?,6.3%,6.8%,-0.5%,nt,nt,nt,nt,nt,nt,nt
CC(=O)O[C@H]1C[C@@H](O[C@@H]2[C@H](C)O[C@H](O[C@@H]3[C@H](C)O[C@H](O[C@@H]4CC[C@@]5(C)[C@@H](CC[C@]6(C)[C@]5(C)C[C@H](O)[C@]5(C)[C@@H](C7=CC(=O)OC7)CC[C@@]56O)C4)C[C@@H]3O)C[C@@H]2O)O[C@@H](C)[C@H]1O[C@H]1O[C@@H](CO)[C@@H](O)[C@@H](O)[C@@H]1O,nt,nt,nt,nt,nt,?,1.07µM*,0.6µM*,?,1.69µM*,?,3.1%[35.2 µM]
COc1cc2c(c(OC)c1OC)-c1ccc(O)c(=O)cc1C(NC(C)=O)CC2 (stereo unspecified),?,?,?,0.3%,3.9%,22.3%,nt,nt,nt,nt,-5.0%,1.2%
C[C@@H]1C[C@@H]2[C@H]([C@H]3C=C(COC(=O)c4ccccc4)[C@@H](O)[C@]4(O)[C@@H](O)C(OC(=O)c5ccccc5)=C[C@@]14C3=O)C2(C)C,nt,nt,nt,nt,nt,95.7%,nt,nt,nt,nt,?,-1.2%
C[C@H]1CC[C@@H]2[C@@H](C)[C@H]3[C@H](C[C@H]4[C@@H]5CC=C6C[C@@H](O[C@@H]7O[C@H](CO)[C@H](O)[C@H](O[C@@H]8O[C@H](CO)[C@@H](O)[C@H](O)[C@H]8O)[C@H]7O[C@@H]7O[C@@H](C)[C@H](O)[C@@H](O)[C@H]7O)CC[C@]6(C)[C@H]5CC[C@]34C)N2C1,-21.5%,?,-17.5%,-3.3%,4.1%,nt,nt,nt,nt,nt,nt,nt
O=C(c1ccc(N2CCN(CCO)CC2)nc1)N1CCOCC1,3.6%,?,3.2%,0.1%,-13.7%,nt,nt,nt,nt,nt,nt,nt
C[C@@H]1C[C@H](C)C[C@H](C)[C@@H](O)CC(=O)O[C@H]([C@H]2CCC[C@H]2C(=O)O)C/C=C/C=C(/C#N)[C@H](O)[C@@H](C)C1,nt,nt,nt,nt,nt,?,0.397µM*,0.792µM*,?,6.29µM*,?,4.5%
COc1ccc(NC(=O)CCCn2c(=O)oc3ccccc32)cc1Cl,?,?,-0.1%,0.6%,7.5%,nt,nt,nt,nt,nt,nt,nt
CC12CC[C@H]3[C@@H](CCC4(O)C[C@H](O)CCC34/C=N/NC(=O)Cc3ccccc3)C1(O)CCC2C1=CC(=O)OC1 (stereo partly specified),?,-5.7%,-25.1%,-0.6%,1.4%,nt,nt,nt,nt,nt,nt,nt
CCc1nn2c(=O)c(C)c(N3CCNCC3)nc2s1,-3.5%,nt,-10.9%,nt,nt,nt,nt,nt,nt,nt,nt,nt
COC(=O)c1ccccc1-n1c(C)nc2ccccc2c1=O,nt,22.9%,-19.0%,2.4%,8.0%,nt,nt,nt,nt,nt,nt,nt
C[C@H]1CCC[C@@H](O)CCC/C=C/c2cc(O)cc(O)c2C(=O)O1,?,2.82µM*,-8.2%,-0.5%,-2.7%,nt,3.97µM*,3.97µM*,-7.2%,?,?,nt
CC1O[C@@H](OC2CC[C@@]3(C=O)C4CC[C@]5(C)C(C6=CC(=O)OC6)CC[C@@]5(O)C4CC[C@]3(O)C2)C(O)C(O)C1O (stereo partly specified),nt,nt,nt,nt,nt,?,0.315µM*,0.158µM*,?,0.281µM*,0.141µM*,-8.4%
CC(=O)OC1CCC23C(=O)OC45CCC(C6=CC(=O)OC6)C4(C)CCC2C5CCC3(O)C1 (stereo unspecified),nt,nt,nt,nt,nt,nt,1.25µM*,0.628µM*,?,1.25µM*,0.445µM*,nt
COc1ccc(C(=O)CC2(CC(=O)c3ccc(OC)cc3)C(=O)N(C)C(=O)N(C)C2=O)cc1,-10.7%,1.64µM*,-1.4%,-0.4%,-0.1%,nt,0.499µM*,2.6%,?,1.1%,-4.4%,nt
COc1cccc(C(=O)Nc2ccc3nc(SCC(=O)N(C)c4ccccc4)sc3c2)c1,?,nt,-18.1%,0.1%,6.2%,nt,nt,nt,nt,nt,nt,nt
